“And” between values parts separate entries of the source, which are not always exact repeats. Equal values may be shown once. The panel holds about 83,000 compounds, 20% with a hit somewhere; the sample as a whole holds those more often.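 Percent growth is the endpoint: 0 to 100 indicates growth inhibition (40 means 60% inhibition), 0 means no net growth, and negative values indicate cell death.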 The source made the active and inactive calls. How the source made its calls: active means growth percent below 10; inactive means the rest.
Each compound was assayed on MOLT-4 leukemia (assay: NCI-60 one-dose screen, 48 h (100 = growth as untreated, 0 = no growth, -100 = all killed)). Details: 10 µM unless noted.

Row | SMILES | growth
1 | O=[N+]([O-])c1ccccc1/C=N\Nc1ccccc1 | 76.4% (inactive) and 89.9% (inactive)
2 | CCN(CC)CCNc1cc(-c2cccc(OC(F)(F)F)c2)nc2ccc(N3CCCC3)cc12 | -19.7% (active) and -14.3% (active) and 3.16% (active)
3 | CC(=O)Nc1cc(S(=O)(=O)O)cc2cc(S(=O)(=O)O)c(N=Nc3ccccc3)c(O)c12 | 111% (inactive) and 94.7% (inactive)
4 | CC(C)CNC(=O)c1ccccc1C(=O)NC1(C(=O)NCC(C)C)CCCC1 | 102% (inactive) and 88.6% (inactive)
5 | COc1cc2nc(N3CCN(C(=O)C4COc5ccccc5O4)CC3)nc(N)c2cc1OC (centres undefined) | 91.1% (inactive) and 66.1% (inactive) and 94.4% (inactive)
6 | O=C(Cc1cccc2ccccc12)N/N=C/c1ccc2c(c1)CCC2 | 47.9% (inactive)
7 | CC1=C(/C=C/C(C)=C/C=C/C(C)=C/C(=O)O)C(C)(C)CCC1 | 59.3% (inactive) and 99% (inactive) and 83.8% (inactive)
8 | O=C(Nc1ccc(Br)cc1)c1cc(Br)ccc1O | 17.4% (inactive) and -33.2% (active)
9 | Cc1cc(-c2ccc(NS(=O)(=O)c3ccccc3)c(C)c2)ccc1NS(=O)(=O)c1ccccc1 | 41% (inactive) and 56.3% (inactive)
10 | O=C(CCl)c1ccc2c(c1)Nc1ccccc1S2 | 46.3% (inactive) and 48.5% (inactive)
11 | CC1CCCc2sc3nc(NNC(=O)c4cnccn4)n(-c4ccccc4)c(=O)c3c21 (centres undefined) | 5.36% (active) and 10.6% (inactive)
12 | Cc1cc(O)c(C(C)C)cc1N | 95.2% (inactive) and 103% (inactive)
13 | COc1ccc2cc3[n+](cc2c1OC)CCc1cc2c(cc1-3)OCO2 | 66% (inactive) and 54.8% (inactive)
14 | COc1c(/C(C)=N/N=c2sc(C(C)=O)nn2-c2ccc(Cl)cc2)c(Oc2ccccc2)c(OC)c2occc12 | 103% (inactive) and 89.3% (inactive)
15 | OC(COc1cccc2ccccc12)CN1CCN(c2ccc(Cl)cc2)CC1 (centres undefined) | 110% (inactive)
16 | CNc1ccc2nc3ccc(=[N+](C)C)cc-3sc2c1 | -8.79% (active) and 12.2% (inactive)
17 | CC1=NN(c2ccccc2)C(=O)C1C(=O)c1ccccc1 (centres undefined) | 95.8% (inactive)
18 | OCCN1CCN(CCO)CC1 | 92.9% (inactive) and 96.2% (inactive) and 97.8% (inactive)
19 | CC1=CCC2CC1C2(C)C (centres undefined) | 96.1% (inactive) and 96% (inactive)
20 | COc1cc(/C=N/Nc2nc3c([nH]2)c(=O)n(C)c(=O)n3C)ccc1O | 87.9% (inactive) and 97.5% (inactive)

Row | SMILES | growth
21 | S=C(S)N1CCCC1 | 98.7% (inactive) and 107% (inactive)
22 | CC(=O)Oc1cc(C(=O)O)cc(OC(C)=O)c1OC(C)=O | 116% (inactive) and 94.1% (inactive)
23 | CCN(CC)C(=O)c1cccnc1 | 92.8% (inactive)
24 | O=C(Nc1cccc(Cl)c1)c1cc2ccccc2cc1O | 26.3% (inactive) and 11.1% (inactive)
25 | Cn1c(SSc2ccc(-c3cccnc3)n2C)ccc1-c1cccnc1 | 80.2% (inactive) and 17.5% (inactive)
26 | CN1CCN(CCC=C2c3ccccc3Sc3ccc(S(=O)(=O)N(C)C)cc32)CC1 | 46.3% (inactive) and 28.2% (inactive)
27 | Oc1c(Cl)cc(Cl)cc1Sc1cc(Cl)cc(Cl)c1O | 38.7% (inactive) and 16.2% (inactive) and 91% (inactive)
28 | Cn1c(=O)n(-c2ccc(C(C)(C)C#N)cc2)c2c3cc(-c4cnc5ccccc5c4)ccc3ncc21 | -5.74% (active) and -20.5% (active)
29 | O=C(N/N=C/c1ccccc1)N/N=C/c1ccccc1 | 91.8% (inactive) and 113% (inactive)
30 | COc1ccc(-c2cn[nH]c2-c2cc(OC)c(OC)c(OC)c2)cc1N | 16.3% (inactive) and 23.4% (inactive)
31 | C1CCCCNCCC1 | 110% (inactive)
32 | COc1ccccc1C(C)=O | 95.4% (inactive) and 99.1% (inactive)
33 | NS(=O)(=O)c1cc2c(cc1Cl)NC(C(Cl)Cl)NS2(=O)=O (centres undefined) | 95.1% (inactive) and 92.4% (inactive)
34 | O=C(Oc1cccc(OC(=O)c2ccccc2)c1)c1ccccc1 | 85% (inactive) and 91.3% (inactive)
35 | CC1(c2ccc3ccccc3c2)CCC(=O)O1 (centres undefined) | 95.2% (inactive)
36 | CC1=C(/C=C/C(C)=C/C=C/C(C)=C/C=N/NC(=S)NC(=S)N/N=C/C=C(C)/C=C/C=C(C)/C=C/C2=C(C)CCCC2(C)C)C(C)(C)CCC1 | -22.2% (active) and -41.2% (active)
37 | CCCCOc1cc(C(=O)NCCN(CC)CC)c2ccccc2n1 | 98% (inactive) and 101% (inactive)
38 | COc1cc2c(c(OC)c1OC)-c1ccc(OC)c(=O)cc1[C@@H](NC(C)=O)CC2 | 7.82% (active) and 6.6% (active) and 6.73% (active)
39 | CN1CCN(c2ccc3nc(-c4c(N)c5c(F)cccc5[nH]c4=O)[nH]c3c2)CC1 | -8.41% (active) and 1.37% (active)

Reference: PubChem BioAssay (NCI)
